Measured values published in PubChem BioAssay (Tox21).
Values joined by “and” are separate entries in the source; they are usually repeats but may differ in a detail not shown here. Equal entries are not always repeated. Records with an inconclusive call do not appear. Entries that show only a call come without a potency. The source holds several records for some structures; these can differ, active in one and inactive in another. Active and inactive are the calls of the source. Unless noted, calls follow the shape of the dose curve; as a rule, active = well fitted curve in the direction sought with a large enough effect in the repeat runs; inconclusive = weak or mixed curves; inactive = no such curve, though single readings can be large; an effect the other way counts as inactive or inconclusive.

Assays:
[1] = molecular target: Aryl hydrocarbon receptor (Homo sapiens) (UniProt P35869); test: qHTS assay to identify small molecule that activate the aryl hydrocarbon receptor (AhR) signaling pathway (AID 743085); also: nearly all actives have a fitted effect of over 15% in size; also: potency is read from the fitted curve at half-maximal effect;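 as to activation: HG2L7.5c1 human HepG2 liver cells with stably integrated DRE-driven firefly reporter; series mostly up to about 70 µM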
Outline: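 AhR agonist activity is inferred from enhanced light output of a DRE-controlled firefly luciferase reporter in HepG2 cells, measured with ONE-Glo following 24 h treatment at 37C.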

[2] = qHTS assay to identify small molecule that activate the aryl hydrocarbon receptor (AhR) signaling pathway - cell viability counter screen (AID 743086);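 also: HepG2 liver cells carrying the AhR DRE luciferase reporter; series mostly up to about 70 µM; nearly all actives have a fitted effect of over 45% in size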
Outline: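 HepG2-AhR-luc (HG2L7.5c1) cells, 4000/well, were preincubated 5 h at 37C, exposed to compound in qHTS format for 24 hr at 37C, then given CellTiter-Fluor for 30 min; viability was read as fluorescence in the reporter wells.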

[3] = molecular target: Peroxisome proliferator-activated receptor gamma (Homo sapiens) (UniProt P37231); test: qHTS assay to identify small molecule agonists of the peroxisome proliferator-activated receptor gamma (PPARg) signaling pathway (AID 743094; active = well fitted activation curve with a large enough effect in the signal ratio in the repeat runs, not every such curve was filed as active; the % refers to the signal ratio)
Outline: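 Compounds dissolved in DMSO were added to PPARg UAS-bla HEK293H cells for 17 h at 37C, and reporter expression was quantified by fluorescence intensity after 1 h with LiveBLAzer B/G FRET substrate.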

[4] = molecular target: Peroxisome proliferator-activated receptor gamma (Homo sapiens) (UniProt P37231); test: qHTS assay to identify small molecule antagonists of the peroxisome proliferator-activated receptor gamma (PPARg) signaling pathway (AID 743191; calls by dose curve; also: series mostly up to about 63 µM; nearly all actives have a fitted effect of over 30% in size)
Outline: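 GeneBLAzer PPARg UAS-bla HEK293H cells carrying a UAS-driven beta-lactamase reporter were plated at 3000 cells/well, preincubated 5 h at 37C, then given compound for 17 h at 37C; LiveBLAzer B/G FRET substrate was read after 1 h at room temperature.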

[5] = qHTS assay to identify small molecule antagonists of the peroxisome proliferator-activated receptor gamma (PPARg) signaling pathway - cell viability counter screen (AID 743194); conditions: Potency: co-treated with 50 nM rosiglitazone; also: nearly all actives have a fitted effect of over 55% in size
Outline: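 PPARg-UAS-bla HEK293H cells were plated, rested 5 h at 37 C, then treated with compounds plus rosiglitazone (50 nM final) for 17 h at 37 C; viability was then read by CellTiter-Glo luminescence after 30 min at room temperature.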

[6] = qHTS assay for small molecule agonists of the antioxidant response element (ARE) signaling pathway (AID 743202; active = well fitted activation curve with a large enough effect in the signal ratio in the repeat runs, not every such curve was filed as active; the % refers to the signal ratio; also: potency is read from the fitted curve at half-maximal effect)
Outline: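 Compounds delivered in DMSO to ARE-bla HepG2 cells (2,000 cells/well, pre-incubated 5 h) and left 16 h at 37 C. LiveBLAzer B/G FRET substrate then added for 2 h at RT before fluorescence reading.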

[7] = qHTS assay for small molecule agonists of the antioxidant response element (ARE) signaling pathway - cell viability counter screen (AID 743203; calls by dose curve; also: nearly all actives have a fitted effect of over 55% in size)
Outline: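 Following 16 hrs of compound treatment at 37C, HepG2 cells with an ARE-controlled beta-lactamase gene were lysed with CellTiter-Glo. Luminescence was read after 30 min at room temperature.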

[8] = qHTS assay for small molecule activators of the heat shock response signaling pathway - cell viability counter screen (AID 743209); also: nearly all actives have a fitted effect of over 50% in size
Outline: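 Readout: CellTiter-Glo luminescence, 30 min at room temperature. System: HSE-bla HeLa cells, 1500/well, plated overnight. Treatment: compounds in DMSO, 5 h at 37 C.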

[9] = qHTS assay for small molecule activators of the heat shock response signaling pathway (AID 743210; active = well fitted activation curve with a large enough effect in the signal ratio in the repeat runs, with a control signal flat, not every such curve was filed as active; the % refers to the signal ratio;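 also: HeLa cells with beta-lactamase reporter driven by heat shock elements; series mostly up to about 63 µM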)
Outline: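 Reporter gene assay: HeLa cells stably bearing an HSE-bla construct, compound treatment 5 h at 37 C, LiveBLAzer substrate 2.5 h at RT, fluorescence intensity.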

[10] = qHTS assay to identify small molecule agonists of the peroxisome proliferator-activated receptor delta (PPARd) signaling pathway - cell viability counter screen (AID 743211); also: nearly all actives have a fitted effect of over 55% in size
Outline: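 qHTS cell viability: PPARd-bla HEK293H; 17 h cpd, 37C; CellTiter-Glo, luminescence at 30 min RT.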

Sequence of Peroxisome proliferator-activated receptor gamma (Homo sapiens) (P37231 whole entry, looked up): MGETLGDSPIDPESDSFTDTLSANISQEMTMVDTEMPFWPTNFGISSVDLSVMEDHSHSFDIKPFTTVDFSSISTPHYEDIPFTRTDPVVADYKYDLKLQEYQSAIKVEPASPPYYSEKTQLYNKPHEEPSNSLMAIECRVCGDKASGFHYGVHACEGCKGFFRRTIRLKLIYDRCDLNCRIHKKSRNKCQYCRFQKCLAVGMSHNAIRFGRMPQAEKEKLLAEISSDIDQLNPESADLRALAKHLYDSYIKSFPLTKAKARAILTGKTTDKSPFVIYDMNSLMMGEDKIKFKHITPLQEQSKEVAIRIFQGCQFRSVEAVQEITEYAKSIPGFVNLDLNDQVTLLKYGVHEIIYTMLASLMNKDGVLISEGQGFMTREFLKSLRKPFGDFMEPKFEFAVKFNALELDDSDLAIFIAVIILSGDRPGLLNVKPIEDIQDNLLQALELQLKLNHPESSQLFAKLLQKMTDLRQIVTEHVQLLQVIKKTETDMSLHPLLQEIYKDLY
Sequence of Aryl hydrocarbon receptor (Homo sapiens) (P35869 whole entry, looked up): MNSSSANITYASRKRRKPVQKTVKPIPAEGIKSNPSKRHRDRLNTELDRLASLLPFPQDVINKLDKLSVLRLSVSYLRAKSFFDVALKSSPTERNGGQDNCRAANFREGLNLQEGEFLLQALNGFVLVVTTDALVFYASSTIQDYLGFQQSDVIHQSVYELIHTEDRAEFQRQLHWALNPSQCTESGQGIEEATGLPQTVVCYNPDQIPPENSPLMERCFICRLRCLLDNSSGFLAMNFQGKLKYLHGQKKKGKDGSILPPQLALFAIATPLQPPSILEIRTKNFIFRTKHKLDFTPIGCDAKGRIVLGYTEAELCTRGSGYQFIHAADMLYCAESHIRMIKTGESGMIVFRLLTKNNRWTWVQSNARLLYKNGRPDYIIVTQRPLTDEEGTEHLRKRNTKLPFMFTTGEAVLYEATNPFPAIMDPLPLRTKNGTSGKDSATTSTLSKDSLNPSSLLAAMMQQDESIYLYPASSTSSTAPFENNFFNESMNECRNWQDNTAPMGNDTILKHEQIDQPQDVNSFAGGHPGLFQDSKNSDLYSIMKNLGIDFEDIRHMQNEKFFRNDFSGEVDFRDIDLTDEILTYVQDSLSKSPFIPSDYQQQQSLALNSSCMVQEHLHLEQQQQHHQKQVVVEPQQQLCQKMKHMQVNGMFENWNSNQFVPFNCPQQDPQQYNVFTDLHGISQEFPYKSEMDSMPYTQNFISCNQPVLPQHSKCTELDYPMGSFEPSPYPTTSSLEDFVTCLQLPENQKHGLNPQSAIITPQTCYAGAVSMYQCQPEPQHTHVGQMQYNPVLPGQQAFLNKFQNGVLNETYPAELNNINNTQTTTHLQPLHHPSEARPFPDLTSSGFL

SMILES | Potency [1] | Potency [2] | outcome [3] | Potency [4] | Potency [5] | Potency [6] | Potency [7] | Potency [8] | Potency [9] | Potency [10]
O=c1[nH]oc2c1CCNC2 | inactive | inactive | inactive | inactive | inactive | inactive | inactive | inactive | inactive | inactive
COC(=O)c1ccc(CBr)cc1 | inactive | inactive | inactive | inactive | inactive | inactive | inactive | inactive | inactive | inactive
COc1ccc(C=O)cc1O | inactive | inactive | inactive | inactive | inactive | inactive | inactive | inactive | inactive | inactive
CC[C@H](N)c1ccccc1 | inactive | inactive | inactive | inactive | inactive | inactive | inactive | inactive | inactive | 
CC(=NC#N)N(C)Cc1ccc(Cl)nc1 | inactive | inactive | inactive | inactive | inactive | inactive | inactive | inactive | inactive | inactive
CN(C)CCc1c[nH]c2cccc(OP(=O)(O)O)c12 | inactive | inactive | inactive | inactive | inactive | inactive | inactive | inactive | inactive | inactive
C[C@@H](N)[C@@H](O)c1ccccc1 | inactive | inactive | inactive | inactive | inactive | inactive | inactive | inactive |  | inactive
COc1cccc([C@@]2(O)CCCC[C@@H]2CN(C)C)c1 | inactive | inactive | inactive | inactive | inactive | inactive | inactive | inactive | inactive | inactive
CCOP(=S)(OCC)SCCl | inactive | inactive | inactive | inactive | inactive | inactive | inactive | inactive | inactive | inactive
CCOc1cc(OP(=S)(OC)OC)nc(CC)n1 | inactive | inactive | inactive | inactive | inactive | inactive | inactive | inactive | inactive | 
COP(=O)(O)OC | inactive | inactive | inactive | inactive | inactive | inactive | inactive | inactive |  | inactive
Cc1ccc2c(c1)C1CN(C)CCC1N2 (stereo not drawn) | inactive | inactive | inactive | inactive | inactive | inactive | inactive | inactive | inactive | inactive
CCOC(=O)CC(SP(=S)(OC)OC)C(=O)OCC (stereo not drawn) | inactive and 33.1 µM (active) | inactive | inactive | inactive | inactive | 6.86 µM (active) | inactive |  |  | 
O=C(Cl)C(Cl)(Cl)Cl | inactive | inactive | inactive | inactive | inactive | inactive | inactive | inactive | inactive | inactive
C=CCN1CC[C@]23CCCC[C@H]2[C@H]1Cc1ccc(O)cc13 | inactive | inactive | inactive | inactive | inactive | inactive | inactive | inactive | inactive | inactive
CCCCOC(C)=O | inactive | inactive | inactive | inactive | inactive | inactive | inactive | inactive |  | inactive
NCC1(CC(=O)O)CCCCC1 | inactive | inactive | inactive | inactive | inactive | inactive | inactive | inactive | inactive | inactive
COc1cccc(C=O)c1 | inactive | inactive | inactive | inactive | inactive | inactive | inactive | inactive |  | inactive
COc1cc(CCN)cc(OC)c1OC | inactive | inactive | inactive | inactive | inactive | inactive | inactive | inactive | inactive | inactive
S=C=S | inactive | inactive | inactive | inactive | inactive | inactive | inactive | inactive |  | inactive
CCNP(=S)(OC)O/C(C)=C/C(=O)OC(C)C (stereo not drawn) | 4.86 µM (active) | inactive | inactive | inactive | inactive | inactive | inactive | inactive |  | inactive
C=CC1(C)OC(=O)N(c2cc(Cl)cc(Cl)c2)C1=O (stereo not drawn) | inactive | inactive | inactive | inactive | inactive | inactive | inactive | inactive | inactive | inactive
O=S1(=O)OCCO1 | inactive | inactive | inactive | inactive | inactive | inactive | inactive | inactive |  | inactive
O=C(O)C(Br)(Br)Br | inactive | inactive | inactive | inactive | inactive | 5.44 µM (active) | inactive | inactive | inactive | inactive
CC1NCCOC1c1ccccc1 (stereo not drawn) | inactive | inactive | inactive | inactive | inactive | inactive | inactive | inactive | inactive | inactive
NCCOS(=O)(=O)O | inactive | inactive | inactive | inactive | inactive | inactive | inactive | inactive | inactive | inactive
